TrxR1 substrate – rat thioredoxin reductase 1 substrate activity. AID 588456. O89049. 390,000 compounds, 0.01% hits. Potency, µM (highest dose often 114 µM), for inactives: at the highest dose activity change, negative = substrate turnover. purified TrxR1 substrate turnover, NADPH consumption readout; further: on the % scale 0 is the no-effect control and ±100 the full control effect; nearly all actives have a fitted effect of over 50% in size
Target sequence (O89049 whole entry, looked up): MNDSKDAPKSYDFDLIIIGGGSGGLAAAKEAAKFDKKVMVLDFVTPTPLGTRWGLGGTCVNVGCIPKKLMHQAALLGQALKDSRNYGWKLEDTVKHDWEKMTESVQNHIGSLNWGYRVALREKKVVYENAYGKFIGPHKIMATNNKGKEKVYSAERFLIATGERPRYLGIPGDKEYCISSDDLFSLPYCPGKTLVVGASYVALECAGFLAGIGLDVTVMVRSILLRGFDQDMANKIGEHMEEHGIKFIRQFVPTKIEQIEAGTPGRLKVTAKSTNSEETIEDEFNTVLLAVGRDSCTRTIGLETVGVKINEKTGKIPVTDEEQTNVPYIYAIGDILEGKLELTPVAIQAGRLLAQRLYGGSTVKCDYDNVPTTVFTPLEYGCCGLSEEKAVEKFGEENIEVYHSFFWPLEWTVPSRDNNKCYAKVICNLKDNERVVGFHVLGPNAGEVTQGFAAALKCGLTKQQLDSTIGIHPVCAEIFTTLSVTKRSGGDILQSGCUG
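Rat TrxR1, dispensed at 90 nM, was prereduced with 400 uM NADPH (final) for 5 min at ~22 deg C, then incubated with compound 15 min before 400 uM selenite. A first-read NADPH fluorescence drop versus no-compound background flagged substrates.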
Nrf2 block – Nrf2 pathway inhibition; A549 ARE-Fluc reporter, luciferase luminescence, 18-24 h; Potency, µM (highest dose often 46 µM), without a hit: at the top dose activity change, negative = inhibition, most hits filed as inhibitors; 360,000 compounds, 2.1% hits; AID 504444; further: on the % scale 0 is the no-effect control and ±100 the full control effect; nearly all actives have a fitted effect of over 60% in size
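Quantitative HTS in A549 cells stably bearing an antioxidant response element-firefly luciferase construct. Inhibition of Nrf2-driven transcription was scored by luminescence after 18-24 h of compound exposure at 37 °C.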
Mito fusion act – blocks mitochondrial division or promotes mitochondrial fusion. S. cerevisiae fusion-defective mutant growth rescue, CellTiterGlo 48 h. Potency, µM (doses to about 46.1 µM), for inactives: at the highest dose growth rescue (activation), usual class: activators. 320,000 compounds, 0.23% hits; further: % of control where 0% means no effect; nearly all actives have a fitted effect of over 45% in size
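Read-out: ATP-based luminescence (CellTiterGlo, 10 min ambient) reporting growth of fusion-defective ts yeast after 48 hours at 37C on glycerol/ethanol YPEG medium in the presence of compound.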
rTrxR1 inhibitor – rat TrxR1 inhibition. O89049. recombinant rTrxR1, NADPH fluorescence consumption, selenite substrate. Potency, µM (titrated, usually from 114 µM), for the others: at the top dose activity change, negative = inhibition, actives largely listed as inhibitors. 390,000 compounds, 1% hits; further: on the % scale 0 is the no-effect control and ±100 the full control effect; nearly all actives have a fitted effect of over 65% in size
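Rat TrxR1 (90 nM in the dispensed reagent) was pre-reduced with 400 uM NADPH for 5 min at room temperature, then incubated with compound for 15 min. After 400 uM selenite was added, NADPH fluorescence (Ex 340/Em 450 nm) was followed for 8 min.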
mIDH1 inhibitor – blocks human mutant IDH1 R132H enzyme; O75874; IDH1-R132H enzyme, NADPH consumption, diaphorase/resazurin fluorescence; Potency, µM (top dose mostly 76.6 µM), for inactives: top-dose activity change, negative = inhibition, usual class: inhibitors; 390,000 compounds, 0.093% hits; further: on the % scale 0 is the no-effect control and ±100 the full control effect; nearly all actives have a fitted effect of over 65% in size
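IDH1-R132H (0.5 ug/mL dispensed) in pH 7.5 Tris buffer was preincubated 30 min with compound, then given a substrate mix of 0.016 mM NADPH and 2 mM alpha-KG for 80 min at room temperature; remaining NADPH was read by diaphorase/resazurin fluorescence.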
A549 viability – A549 cytotoxicity, counter-screen for Nrf2 inhibitors. A549 ARE-Fluc cells, CellTiter-Fluor viability, 18-24 h. AID 504648. 390,000 compounds, 0.16% hits. Potency, µM (series often up to 46 µM), for the others: at the highest dose activity change, negative = cytotoxicity, usual class: inhibitors; further: on the % scale 0 is the no-effect control and ±100 the full control effect
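Cytotoxicity counterscreen: CellTiter-Fluor fluorescence was measured in A549 ARE_Fluc cells after 18-24 h of compound exposure in a concentration series. The subsequent BugLite luminescent read reports ARE-luciferase activity.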
Starred values were filed as active, the others as inactive; ? = inconclusive; . = not tested or not shown; [ ] = remark or other dose. Shown are actives, neighbours in structure and some others; about 3.1% of the full set was active somewhere. The call rests on the fitted dose curve; in most records, active means well fitted curve in the direction sought with a large enough effect; inconclusive means small, poorly fitted or top-dose-only effect, or another doubt; inactive means no such curve, though single readings can be large; an effect the other way counts as inactive or inconclusive. Potency means the concentration at half of the fitted maximal effect.

SMILES | TrxR1 substrate | Nrf2 block | Mito fusion act | rTrxR1 inhibitor | mIDH1 inhibitor | A549 viability
Cc1ccccc1-c1csc2ncnc(Sc3nnnn3C)c12 | . | -10% | . | . | . | 1%
CCn1nc(C)c2c(-c3ccccc3)cc(=O)n(C(C)C(=O)NCCc3ccccc3)c21 (centres undefined) | 2%[57.1 µM] | 18µM* | . | 14%[57.1 µM] | -5% | -11%
Cc1cc(OC(C)C(=O)N2CCN(c3ccc(F)cc3)CC2)c2c(C)c(C)c(=O)oc2c1 (centres undefined) | -3% | 26µM* | 23% | 19% | -8% | -18%
O=C(NCC1CCN(c2ccc(S(=O)(=O)N3CCOCC3)cc2)CC1)Nc1ccccc1 | 0%[57.1 µM] | 15µM* | -4% | 17%[57.1 µM] | 0% | -16%
O=C(O)c1ccc(Nc2ncc([N+](=O)[O-])cc2[N+](=O)[O-])cc1 | -9%[57.1 µM] | -13% | 1% | -18%[57.1 µM] | 15% | 18µM*
CO[C@H]1/C=C\O[C@@]2(C)Oc3c(C)c(O)c4c(O)c(c(C=NN5CCN(C6CCCC6)CC5)c(O)c4c3C2=O)NC(=O)C(C)=CC=C[C@H](C)[C@H](O)[C@@H](C)[C@@H](O)[C@@H](C)[C@H](OC(C)=O)[C@H]1C | -19% | . | . | -17% | . | .
O=C(C[n+]1ccccc1)c1ccc(I)cc1 | 2% | . | . | 10% | . | .
CCC(=O)N1CCc2cc(Br)cc(S(=O)(=O)N3CCCC(C(=O)Nc4ccc(C)c(F)c4)C3)c21 (centres undefined) | -3% | -26% | . | 4% | 20% | -3%
Cc1ccc(-c2nnc(Nc3ccc4c(c3)nc(C)n4C)c3ccccc23)cc1 | 3% | 21µM* | 4% | ? | -2% | ?
CC1(C)Cc2c(C#N)c(OCC(=O)c3ccccc3)nc(-c3ccoc3)c2CO1 | -4% | -17% | -1% | 50µM* | -3% | 5%
Brc1ccc(C=C2C=c3ccccc3=C2)cc1 | -3% | . | . | 35µM* | . | .
COc1cc(NC(=O)CCS(=O)(=O)c2nc(-c3cccs3)cc(C(F)(F)F)n2)cc(OC)c1OC | -3% | 13%[9.27 µM] | 3% | ? | 8% | 2%
Cc1ccc(NC(=O)C2CC(=O)N(c3ccc(OC(C)C)cc3)C2)cc1 (centres undefined) | -1% | -4% | . | 10% | -20% | 3%
COc1ccc(OCCn2c(C)nc3ccccc32)cc1 | . | . | . | . | 3% | .
O=C(C[N+]12CCCc3cccc(c31)CCC2)c1ccc2ccccc2c1 | 8% | . | . | -32% | . | .
N#Cc1nc(N2CCCCC2)nc(N(c2ccccc2)c2ccccc2)n1 | -6% | -5% | . | 12% | . | 5%
N#Cc1ccc(C#Cc2ccc3oc4ccccc4c(=O)c3c2)cc1 | 14%[57.1 µM] | -11% | . | 35%[57.1 µM] | 2% | 10%
Clc1ccc(/C=N/c2c(-c3ccco3)nc3ccccn23)cc1 | 94% | -11% | 0% | ? | 1% | 1%
CC(CCc1ccccc1)NC(=O)c1ccc(C(=O)NC(C)CCc2ccccc2)cc1 (centres undefined) | 2% | 12µM* | 1% | 16% | -6% | ?
CC(C)(C)CNc1nc(C#N)nc(Nc2ccccc2)n1 | . | 18µM* | . | . | . | ?
CCCNC(=O)CCc1nnc2ccc(N3CCN(c4cccc(OC)c4)CC3)nn12 | 0% | -4% | . | 22% | -13% | 4%
O=C(c1ccc(-c2ccccc2Cl)o1)N1CCC1 | -2%[57.1 µM] | ? | 11% | 0%[57.1 µM] | -2% | -1%
COc1cc(NC(=O)c2cc(C3CC3)nc3c2c(C)nn3-c2ccc(C)cc2)cc(OC)c1 | 4% | ? | . | 34% | . | 0%
CCCN1CCN(C(=O)Cn2ncc3c4ccccc4n(Cc4cccc(Cl)c4)c3c2=O)CC1 | 3% | 0% | . | 9% | -12% | -19%
COc1cc2oc3cc(C#Cc4ccc(N)cc4)ccc3c(=O)c2cc1OC | 1% | 16µM* | . | -5% | 5% | ?
SMILES | TrxR1 substrate | Nrf2 block | Mito fusion act | rTrxR1 inhibitor | mIDH1 inhibitor | A549 viability
COc1ccc(S(=O)(=O)N2CCC(c3nc4ccccc4s3)CC2)cc1OC | 5% | 12% | . | 17% | 5% | 6%
COCCN(C(=O)CCl)C(C(=O)NC1CCCCC1)c1ccccc1C (centres undefined) | 3% | ? | 11% | 28µM* | -1% | -14%
Cc1csc(/C(=N/OC(=O)c2ccco2)C(N)=O)n1 | 5% | 7% | -2% | 11µM* | 4% | 15%
COc1ccc(-c2[nH]ncc2C(=O)NCc2ccccc2C)cc1 | 1% | -8% | . | 0% | . | 0%
O=C(Nc1ccc(-c2cn3cccnc3n2)cc1)c1ccccc1F | 33%[57.1 µM] | . | . | 13%[57.1 µM] | 7% | -6%
O=C1NC(=S)S/C1=C\c1cccc([N+](=O)[O-])c1 | -15% | 18µM* | . | -34% | -6% | ?
O=C(Nc1ccc(Cl)cc1Cl)c1cccc(N2C(=O)C=CC2=O)c1 | 5% | -14% | 15% | 2µM* | -17% | -4%
Clc1cc2cccnc2c2ncccc12 | 11% | -5% | 9% | 36% | 3% | -6%
CC(C)(C)NC(=O)C[C@H]1C[C@H](C(=O)N2CCCCC2)[C@@]2(C)c3[nH]c4ccc(Cl)cc4c3CCN2C1=O | -8% | 16µM* | . | 9% | 12% | ?
CC(C)c1ccc(NC(=O)CCS(=O)(=O)c2ccc(Br)s2)cc1 | -17% | 26µM* | . | -21% | 12% | -2%
COc1ccccc1CNC(=O)c1cc2c(s1)-c1ccccc1OC2 | 336% | 15% | . | 321% | -9% | 0%
Cn1c(=O)c2c(nc(N/N=C/c3ccc(OC(=O)c4ccco4)cc3)n2Cc2ccccc2)n(C)c1=O | 26% | 16µM* | ? | 17% | 13% | -20%
Cc1cccc(-c2nc(SCC(=O)NCC3CCCO3)c3c(=O)n(C)c(=O)n(C)c3n2)c1 (centres undefined) | 4%[57.1 µM] | . | . | 19%[57.1 µM] | 19% | 5%
CCC(NC(=O)c1cc(COc2cncc(Cl)c2)on1)c1ccncc1 (centres undefined) | 10% | ? | -2% | 43% | -8% | 6%
CN(c1ccccc1)S(=O)(=O)c1ccc(NC(=O)c2nc(S(C)(=O)=O)ncc2Cl)cc1 | 0% | ? | -9% | 0.79µM* | 3% | ?
COc1ccc(N2Cc3ccccc3C2=O)cc1 | -6% | ? | -9% | 4%[57.1 µM] | 4% | 1%
C[N+]1(CC(=O)c2ccc3c(c2)CCCC3)CCOCC1 | -2% | . | . | -10% | . | .
